TRPV1 agonist: agonists of human vanilloid receptor 1 (TRPV1); AID 540275; activation, % at 8.33 µM; Q8NER1; TRPV1-expressing cells, Fluo-8 calcium influx, agonist mode; 320,000 tested, 0.19% active; in the data active means activation above about 80%; inconclusive means between about 30% and that limit
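TRPV1-expressing cells were cultured overnight at 35.5C and loaded with Fluo-8 calcium dye for 40 to 90 min at room temperature. After a 10 s baseline, compound was added and calcium influx was read kinetically for 3 min (ex 480/em 520 nm).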
KCNH2 3.1 inh: blocks the human KCNH2 3.1 channel isoform. activity change, % (tested at about 1.8 µM). U2OS KCNH2 3.1, thallium flux FluxOr; stronger effect = lower value. AID 720553. 340,000 tested, 0.95% active;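 active means maximum activity change below -70%; inconclusive means maximum activity change from -70% to -50%; inactive means maximum activity change above -50%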;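 further: thallium influx rate constant from kinetic fluorescence after stimulation buffer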
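Virally transduced U2OS (3.1 isoform, 4 h infection in dark at RT) → overnight 37 C → FluxOr + Red40 in HBSS/HEPES, 45 min → stimulation buffer, 2 min kinetic read → rate constant vs DMSO controls.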
TRPV1 potentiator: enhances activation of the human vanilloid receptor TRPV1. Q8NER1. TRPV1-expressing cells, Fluo-8 calcium influx, capsaicin EC20 potentiation. potentiation, % at 8.33 µM. 320,000 tested, 0.02% active. AID 540277; in the data active means potentiation above about 80%; inconclusive means between about 30% and that limit
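Cells expressing TRPV1 were dye-loaded with Fluo-8 and read kinetically: 10 s baseline, 3 min after compound (agonist portion), then 2 min after EC20 capsaicin (allosteric enhancer portion). Calcium-bound dye fluorescence at 480/520 nm.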
ClpP mod: qHTS Assay for Activators of ClpP; ATP-dependent Clp protease proteolytic subunit (Bacillus subtilis (strain 168)), P80244; purified B. subtilis ClpP, FRET peptide cleavage, 20 min; Potency, µM (highest dose often 57.5 µM); 340,000 tested, 1.9% active; active means well fitted falling curve with a large enough effect; inconclusive means small, poorly fitted or top-dose-only effect; inactive means no such curve, though single readings can be large or run the other way; further: the source files actives as falling curves though it sought activators and does not explain the sign; nearly all actives have a fitted effect of over 65% in size
Target sequence (P80244 whole entry, looked up): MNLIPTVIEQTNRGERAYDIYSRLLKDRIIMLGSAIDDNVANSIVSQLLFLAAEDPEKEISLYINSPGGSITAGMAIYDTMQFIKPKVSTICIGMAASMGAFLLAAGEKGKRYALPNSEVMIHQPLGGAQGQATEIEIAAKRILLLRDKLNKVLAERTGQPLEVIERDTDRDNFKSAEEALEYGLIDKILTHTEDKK
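Buffer: 100 mM Tris/HCl pH8, 100 mM KCl, 0.05% low protease BSA, 2.5% glycerol, 0.01% Tween-20. ClpP 10 microg/mL final; 20 min RT; delta FRET normalized to ADEP and DMSO controls.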
p53 reactivation: restores transcriptional activity of mutant p53. H1299 p53-A138V BP100-luciferase reporter, luminescence, 24 h. AID 504706. 320,000 tested, 0.063% active. Potency, µM (series often up to 92.2 µM), hits mostly activators; active means well fitted activation curve with a large enough effect; inconclusive means small, poorly fitted or top-dose-only effect; inactive means no such curve, though single readings can be large or run the other way; further: nearly all actives have a fitted effect of over 45% in size
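p53-null H1299 cells stably carrying temperature-sensitive p53-A138V and a BP100-luciferase reporter were pinned with compounds (4-point, 1:5 series) and held 24 hrs at 37 deg C. Luminescence was read 10 min after detection reagent.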
hERG WT inh: KCNH2 (human, wildtype) channel inhibition; activity change, % at 1.84 µM; 340,000 tested, 0.37% active; U2OS, BacMam KCNH2, thallium flux FluxOr; stronger effect = lower value;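 active means maximum activity change below -70%; inconclusive means maximum activity change between -70% and -50%; inactive means maximum activity change above -50%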
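U2OS cells transduced with wild-type KCNH2 virus are loaded with FluxOr dye for 45 min, and thallium flux is measured in kinetic reads before and after stimulation buffer. Rate constants are normalized to DMSO controls.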
A number is an active result; – = inactive; ? = inconclusive; · = not tested or not shown. This is a sample that favours compounds with a hit; in the whole collection about 2.6% have one here.

SMILES	TRPV1 agonist	KCNH2 3.1 inh	TRPV1 potentiator	ClpP mod	p53 reactivation	hERG WT inh
COCCCNc1nc2c(c(=O)n(Cc3ccc(OC)cc3)c(=O)n2C)n1C	–	–	–	–	–	·
Cc1cc(N2CCOCC2)n2nc(-c3cccc(F)c3)cc2n1	–	–	–	?	–	–
COc1ccc(-c2csc(-n3ncc(C(=O)O)c3C(F)(F)F)n2)cc1	–	–	–	–	–	·
CCn1c(/C(C#N)=N/O)nc2ccccc21	–	-80.7	?	–	–	-115.2
CCC(=O)Nc1cc(-c2nc3ccccc3s2)c(Cl)cc1Cl	·	·	·	–	·	·
Fc1ccc2nc(Nc3ccccc3)sc2c1	–	–	?	11µM	?	–
Cc1ccc(-n2ncc3c2CCCC3NC(=O)c2csnn2)cc1C (configuration not stated)	?	–	–	–	–	-89.3
COc1ccc(Cc2nnc(NCCO)[nH]c2=O)cc1OC	–	–	–	·	–	-118
Cc1ccc(-c2cc(N)n(-c3ccc(C)cc3)n2)cc1	–	–	–	–	?	–
Cc1cc(C(=O)Nc2ccc(C(=O)O)cc2)c(C)o1	–	–	–	·	–	–
O/N=C(/C[n+]1ccsc1)c1ccc(I)cc1	·	·	·	–	·	·
CCOC(=O)C1(Cc2ccccc2C(F)(F)F)CCN(C(C)CSC)CC1 (configuration not stated)	–	–	–	–	–	–
CCOCCCNC(=O)CN1C(=O)CSc2cc(S(=O)(=O)N3CCCCCC3)ccc21	–	–	–	–	–	–
CCNC(=O)c1cnc2sc(N3CCCCCC3)nn2c1=O	·	·	·	11.2µM	·	·
CCN(CC)CCCn1c(=S)[nH]c2ncccc2c1=O	–	–	–	32µM	–	–
CCC(NC(=O)c1ccccc1O)c1ccccc1 (configuration not stated)	–	–	–	32µM	–	–
Cc1cccc(NC(=O)N2CCC3(CC2)Oc2ccccc2C(=O)N3Cc2ccccc2F)c1C	·	·	·	–	·	·
CCc1nc2ccc(C(=O)NCCc3ccc(OC)cc3OC)cc2nc1CC	·	·	·	31.6µM	·	·
CCOc1ccc(N(C)S(=O)(=O)c2ccc3c(c2)C(C)(C)C(=O)N3C)cc1	·	·	·	–	·	·
COC(=O)Cc1c[nH]c2cccc(OCC(O)CN(Cc3ccc([N+](=O)[O-])cc3)C(C)(C)C)c12 (configuration not stated)	–	–	–	–	–	–
CCNC(=O)CSc1nnc(CN2CCCCCC2=O)n1-c1ccccn1	–	–	–	·	–	–
COc1ccccc1C(=O)NC(=O)CSc1nc(C)cs1	–	–	–	28µM	–	–
Cc1nc2cc(-c3ccccc3)nn2c(C)c1CCC(=O)NCc1cccc(Cl)c1	·	·	·	–	·	·
Cc1ccc2nc(-c3ccc(C)o3)c(Nc3ccc(Cl)cc3)n2c1	·	·	·	14µM	·	·
COc1ccc2nc(-c3ccccc3)nc(SC)c2c1	·	–	·	22µM	·	–
SMILES	TRPV1 agonist	KCNH2 3.1 inh	TRPV1 potentiator	ClpP mod	p53 reactivation	hERG WT inh
C=CCNC(=O)COc1ccc(S(=O)(=O)Nc2ccc(OCC)cc2)cc1	–	–	–	13µM	–	–
CCN1CCN(C2=CC3=CC(=C(C#N)C#N)CCC3CC2)CC1 (configuration not stated)	99	–	–	–	–	–
O=C(Nc1ccc(Br)cn1)c1ccc(Cl)s1	99	–	–	·	?	–
CN1CCCC1=Nc1ccccc1	·	–	·	–	·	–
CC(C)C[C@@H]1O[C@H](CCc2ccccc2)Cc2[nH][nH]c(=O)c21	·	·	·	–	·	·
C/C=C(\C)C(=O)NCCN1C2=NC[C@H](Cc3ccccc3)N2C[C@H]1Cc1ccc(O)cc1	–	–	–	–	–	–
C[N+]1(CC(=O)c2c3ccccc3cc3ccccc23)CCOCC1	·	·	·	–	·	·
O=C(N/N=C/c1cn(-c2cccs2)nc1-c1ccccc1)c1ccccc1Cl	–	–	–	22µM	?	–
NC(=O)c1ccc(-c2ccc(N3C(c4ccsc4)=Cc4ccc(F)cc4C3CC(=O)c3ccco3)cc2)cc1 (configuration not stated)	·	·	·	–	·	·
COc1cccc(OC)c1C(=O)Nc1ccc(-c2nc3ncccc3o2)cc1	·	·	·	28µM	·	·
O=C(C[n+]1cccc(Cl)c1)c1ccc(F)cc1	·	·	·	–	·	·
CCc1ccc2[nH]c(=O)c(CN(Cc3ccccc3OC)C(=O)Nc3ccccc3OC)cc2c1	–	–	–	–	–	–
CCOC(=O)c1noc2ncn(CC(=O)Nc3cccc(C(F)(F)F)c3)c(=O)c12	·	·	·	–	·	·
Cc1cc(C)n(-c2ccc([N+](=O)[O-])cc2)n1	–	-107	–	–	–	–
O=C(O)/C=C\C(=O)Nc1ccccc1C(=O)N1CCN(c2ccc(Cl)cc2)CC1	–	–	–	20µM	–	–
CN1c2ccccc2-c2nc3ccccc3n2C1c1ccccn1 (configuration not stated)	–	–	–	–	–	–
CC(=O)c1ccc(NC(=O)c2cc(C3CC3)nc3c2c(C)nn3-c2ccc(C)cc2)cc1	·	·	·	–	·	·
CCOc1ccc(/C=N/NC(=O)c2nnn(-c3nonc3N)c2CN(C)C2CCCCC2)cc1	–	–	–	–	–	-102
COc1cc(OC)c(OC)cc1CCC(C)NCCC(c1ccccc1)c1ccccc1 (configuration not stated)	–	-92.1	–	–	–	?
COc1ccc(-c2cn3nc(N4CCC(C(=O)Nc5cccc(OC)c5)CC4)sc3n2)cc1	·	·	·	–	·	·
Cc1ccc(NC(=O)C(C)c2cccc(C(=O)c3ccccc3)c2)cc1O (configuration not stated)	?	–	–	20µM	–	–
CCCCn1c(N)c(N(CC(C)C)C(=O)CCCc2nc3ccccc3s2)c(=O)[nH]c1=O	–	–	–	7.1µM	–	–

Bioassay records: PubChem BioAssay, National Center for Advancing Translational Sciences (NCATS)
